Compound activity (PubChem)
Rows were chosen to be rich in hits. Some 0.75% of all compounds tested hit in one or more screens of this group.
Mtb hypoxia rep: reduces hypoxia-regulated biosensor signal in M. tuberculosis | M. tuberculosis hypoxia-regulated fluorescent reporter, fluorescence | fluorescence inhibition, % (concentration not given with the values) | 300,000 tested, 0.1% active; in the data active = fluorescence inhibition mostly above about 23%, no sharp cut-off; inactive = mostly below about 17%
BioA inh: inhibitors of Mycobacterium tuberculosis BioA enzyme; purified M. tuberculosis BioA enzyme, plate reader; inhibition, % at 9.99 µM; 360,000 tested, 0.096% active; AID 602481; in the data active = inhibition above about 40%
Yp Topo-I inh: Y. pestis Topo-I inhibition via cleavage products. Y. pestis Topo-I cleavage product accumulation, plate reader. 360,000 tested, 0.064% active. AID 504884. activity, % at 10 µM; in the data active = activity above about 50%, passing the limit was not always enough
TcdB inh: blocks C. difficile toxin B glycohydrolase activity; 350,000 tested, 0.24% active; TcdB glycohydrolase enzymatic assay, plate reader; inhibition, % at 9.99 µM; P18177; AID 652162; in the data active = inhibition above about 10%
Target sequence (P18177 whole entry, looked up): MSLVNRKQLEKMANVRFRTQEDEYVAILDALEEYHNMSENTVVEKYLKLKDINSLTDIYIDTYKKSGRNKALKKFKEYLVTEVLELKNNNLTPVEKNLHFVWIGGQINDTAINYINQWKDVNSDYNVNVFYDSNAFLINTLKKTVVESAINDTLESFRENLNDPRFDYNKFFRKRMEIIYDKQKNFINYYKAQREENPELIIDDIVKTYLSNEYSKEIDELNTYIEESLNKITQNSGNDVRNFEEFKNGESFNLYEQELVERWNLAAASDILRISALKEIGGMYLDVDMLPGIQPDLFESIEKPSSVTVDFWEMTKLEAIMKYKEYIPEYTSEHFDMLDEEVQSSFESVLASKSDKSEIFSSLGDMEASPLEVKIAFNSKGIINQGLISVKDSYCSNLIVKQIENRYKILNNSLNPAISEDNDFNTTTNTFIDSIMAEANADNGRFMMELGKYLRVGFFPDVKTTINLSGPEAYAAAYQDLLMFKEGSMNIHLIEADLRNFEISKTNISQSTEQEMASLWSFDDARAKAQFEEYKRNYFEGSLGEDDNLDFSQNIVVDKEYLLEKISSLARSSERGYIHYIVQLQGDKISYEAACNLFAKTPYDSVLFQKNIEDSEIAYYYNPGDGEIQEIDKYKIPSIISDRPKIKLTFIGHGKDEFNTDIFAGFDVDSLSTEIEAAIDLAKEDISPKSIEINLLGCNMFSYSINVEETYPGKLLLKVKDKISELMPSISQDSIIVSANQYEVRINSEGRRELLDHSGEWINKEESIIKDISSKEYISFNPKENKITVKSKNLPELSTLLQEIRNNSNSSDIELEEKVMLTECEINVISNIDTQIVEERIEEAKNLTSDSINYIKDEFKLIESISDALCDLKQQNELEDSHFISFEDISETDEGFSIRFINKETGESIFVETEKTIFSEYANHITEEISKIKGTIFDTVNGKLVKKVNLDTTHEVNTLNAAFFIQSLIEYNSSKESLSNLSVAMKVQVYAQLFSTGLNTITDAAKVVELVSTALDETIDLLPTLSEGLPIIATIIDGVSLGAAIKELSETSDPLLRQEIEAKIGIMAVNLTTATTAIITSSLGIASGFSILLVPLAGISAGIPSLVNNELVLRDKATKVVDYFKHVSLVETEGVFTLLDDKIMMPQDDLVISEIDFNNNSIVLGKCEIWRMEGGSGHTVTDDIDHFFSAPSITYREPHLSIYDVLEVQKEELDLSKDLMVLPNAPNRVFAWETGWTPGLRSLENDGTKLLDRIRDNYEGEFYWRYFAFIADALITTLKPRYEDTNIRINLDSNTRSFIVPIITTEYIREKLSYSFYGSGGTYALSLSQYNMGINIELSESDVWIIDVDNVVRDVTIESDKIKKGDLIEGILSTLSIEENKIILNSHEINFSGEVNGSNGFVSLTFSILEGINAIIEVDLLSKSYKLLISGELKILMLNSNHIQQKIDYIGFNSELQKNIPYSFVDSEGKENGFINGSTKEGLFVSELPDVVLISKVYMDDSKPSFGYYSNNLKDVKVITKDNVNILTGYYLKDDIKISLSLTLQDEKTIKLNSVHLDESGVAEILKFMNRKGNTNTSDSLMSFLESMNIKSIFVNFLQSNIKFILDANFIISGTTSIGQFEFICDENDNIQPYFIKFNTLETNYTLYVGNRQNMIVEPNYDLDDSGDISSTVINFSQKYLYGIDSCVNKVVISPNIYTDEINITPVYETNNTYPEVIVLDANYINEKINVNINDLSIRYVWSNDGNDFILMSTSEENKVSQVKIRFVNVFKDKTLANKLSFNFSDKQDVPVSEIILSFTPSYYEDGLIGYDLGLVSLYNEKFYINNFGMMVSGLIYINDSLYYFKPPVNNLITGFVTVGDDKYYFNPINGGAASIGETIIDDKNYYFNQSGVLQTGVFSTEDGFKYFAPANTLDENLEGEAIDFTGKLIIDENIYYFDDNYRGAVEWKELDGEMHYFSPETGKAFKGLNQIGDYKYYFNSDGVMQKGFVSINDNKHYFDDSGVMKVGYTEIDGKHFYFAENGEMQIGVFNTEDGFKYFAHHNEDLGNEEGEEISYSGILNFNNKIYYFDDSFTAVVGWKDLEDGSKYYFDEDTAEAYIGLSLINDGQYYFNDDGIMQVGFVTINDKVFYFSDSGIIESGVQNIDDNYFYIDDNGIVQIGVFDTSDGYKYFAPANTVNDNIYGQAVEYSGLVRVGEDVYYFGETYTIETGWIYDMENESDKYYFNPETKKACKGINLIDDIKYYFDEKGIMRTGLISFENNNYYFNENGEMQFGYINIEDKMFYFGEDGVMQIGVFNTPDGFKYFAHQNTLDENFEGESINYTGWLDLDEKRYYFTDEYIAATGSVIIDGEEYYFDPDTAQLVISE
Sa ugtP lethal: kills S. aureus RN4220 lacking UgtP; S. aureus RN4220 ugtP deletion, OD600 growth, 16 h; growth inhibition, % (test concentration not listed); 330,000 tested, 0.54% active; in the data active = growth inhibition above about 68%
Sa RN4220 lethal: S. aureus RN4220 growth inhibition; inhibition, % (test concentration not listed); 330,000 tested, 0.33% active; OD600, 16 h; in the data active = inhibition above about 85%
Numbers stand for hits; i = inactive; nt = not tested or not shown; + = active, no number; ! = not active in a repeat.

SMILES	Mtb hypoxia rep	BioA inh	Yp Topo-I inh	TcdB inh	Sa ugtP lethal	Sa RN4220 lethal
CCN(CC)c1ccc2c(-c3ccc(S(=O)(=O)O)cc3S(=O)(=O)[O-])c3ccc(=[N+](CC)CC)cc-3oc2c1	39	i	+	i	i	i
Cc1cc(C(=O)Nc2ccccc2Cl)c2ccccc2n1	i	i	i	i	i	i
CC(C)CCn1c(=O)c2ccccc2n2c(=S)[nH]nc12	i	i	i	i	i	i
CC(C)(C)CN1C(N)=NCC1Cc1ccc(O)cc1 (centres undefined)	i	nt	nt	nt	i	i
CN1CCN(c2ccc(NC(=O)c3ccc([N+](=O)[O-])o3)cc2Cl)CC1	i	i	i	i	101	99
S=C(NN=Cc1ccccc1Cl)Nc1ccccc1	i	nt	nt	nt	91	i
O=C(NCc1cccnc1)c1ccc(N2CCOCC2)c([N+](=O)[O-])c1	i	nt	i	i	i	i
O=C(NNC1=C(C(=O)C(F)(F)F)CCC1)c1cccc(Cl)c1	i	i	i	nt	99	100
CCOC(=O)c1c(NS(=O)(=O)Cc2ccccc2)sc2c1CCCC2	i	i	i	nt	i	i
Cc1ccccc1C(=O)NNC(=S)NC(=O)c1cccnc1	i	i	i	i	i	i
CC(=O)CC1c2ccccc2S(=O)(=O)N1C1CCCCC1 (centres undefined)	i	nt	nt	nt	i	i
Cc1ccc(S(=O)(=O)Oc2ccc(/C=N/NC(=O)c3nn(C)cc3[N+](=O)[O-])cc2)cc1	nt	nt	i	13.9	nt	nt
C=CCN1c2ccccc2[C@]23CC(C(=O)OC)N(C(C)=O)C2=NC(C(=O)OC)=C(C(=O)OC)C13 (some centres undefined)	i	nt	nt	nt	i	i
Cc1ccc(C(=O)Nc2cccc([N+](=O)[O-])c2)cc1S(=O)(=O)Nc1cccc(C(=O)O)c1	i	nt	i	i	93.8	i
COc1ccc(-c2sc3ccccc3c2C#Cc2cncn2C)cc1	nt	i	i	i	97	i
c1ccc(Cc2nnc3n2N=C(c2ccccc2)CS3)cc1	i	nt	i	15.7	i	i
CC(=O)c1ccc(NC(=O)c2ccc([N+](=O)[O-])o2)cc1	73	i	i	i	i	i
Nn1c(SCc2ccc(F)cc2)nnc1-c1ccccn1	i	i	i	i	i	i
CCN1C(=O)C2C(c3ccc(Cl)cc3)N3C(=O)CN(CC4CC4)C(=O)[C@@]3(Cc3ccccc3)C2C1=O (some centres undefined)	i	nt	nt	nt	i	i
CC(=O)Nc1cc(C(C)(C)C)c(O)c(C(C)(C)C)c1	i	nt	i	nt	i	i
O=C(Oc1cc(=O)oc2c1c(=O)n1c3c(cccc23)CC1)c1ccccc1	i	nt	i	i	82.1	i
CSc1ccc(Cl)c(C(=O)NCCOc2cc(C)ccc2C(C)C)c1	i	i	i	i	99	97
CCOP(=O)(Oc1ccccc1)c1c([N+](=O)[O-])cc(C(F)(F)F)cc1[N+](=O)[O-] (centres undefined)	42	i	i	i	i	i
COc1cccc(C=NNC(=O)CNC(=O)c2ccc(S(=O)(=O)N3CCOCC3)cc2)c1OC	i	nt	nt	nt	i	i
CC1(CC(=O)NN=Cc2cc(Br)c(O)cc2O)OCCO1	i	nt	nt	nt	i	i
SMILES	Mtb hypoxia rep	BioA inh	Yp Topo-I inh	TcdB inh	Sa ugtP lethal	Sa RN4220 lethal
CC1CC[C@]2(C(=O)O)CC[C@]3(C)C(=CCC4[C@@]5(C)CCC(O)C(C)(C)C5CC[C@]43C)C2C1C (some centres undefined)	i	nt	nt	nt	100	100
CC(=O)Nc1cccc2cc(O)ccc12	i	i	i	22	i	i
COCCCNC(=O)c1c(N)n(N=Cc2cccs2)c2nc3ccccc3nc12	nt	nt	nt	nt	i	i
Cc1cc(C)[n+]2[nH]c(N)c(N=Nc3ccccc3)c2n1	50	nt	i	i	i	i
C/C(C=NNC(=O)c1ccccn1)=C\c1ccco1	i	nt	nt	nt	i	i
CC(=O)COc1ccc2c(-c3ccccc3)cc(=O)oc2c1C	i	i	i	i	i	i
CCOC(=O)c1c(N=CC2=C(O)CCCC2=O)sc2c1CCCC2	i	nt	nt	nt	i	i
O=C(NC(=S)Nc1ccc(Oc2ccccc2)cc1)c1ccc(Cl)cc1	nt	i	i	nt	98	i
CCOC(=O)c1nn(-c2ccc(F)cc2)c2c1CCC2=Cc1ccccc1	i	nt	nt	nt	i	i
COC(=O)C(O)(c1ccc(NC(=S)NC(=O)c2ccc(Cl)cc2Cl)c(C)c1)C(F)(F)F (centres undefined)	i	i	i	i	i	i
COc1nc(Nc2nc3ccccc3c(=O)[nH]2)nc2ccc(C)cc12	i	i	i	i	100	100
CC(/C=C/c1ccccc1)=NNC(=O)c1cc([N+](=O)[O-])cc([N+](=O)[O-])c1	i	nt	nt	nt	i	i
Clc1ccc(COC(Cn2ccnc2)c2ccc(Cl)cc2Cl)c(Cl)c1 (centres undefined)	nt	i	60!	i	100	100
CCC(=O)N(C)CCc1cc2c(c(OC)c1C=NNC(=O)c1ccc(Br)cc1)OCO2	i	nt	nt	nt	i	i
COC(=O)c1ccc(-c2ccco2)n1Cc1cc(C)ccc1C	i	nt	i	nt	i	i
CCOC(=O)c1c(NC(=O)CSc2nnc(Cc3ccccc3)o2)sc(C)c1C	i	i	i	nt	98	i
Cn1cc([N+](=O)[O-])c(C(=O)NN=Cc2ccncc2)n1	i	nt	nt	nt	i	i
Cc1ccc(-c2nnc(SCCC(=O)N3CCOCC3)o2)cc1	i	nt	i	i	i	i
Oc1ccc(CCNc2ncnc3ccc(Cl)cc23)cc1	nt	i	i	11	nt	nt
O=S(=O)(Nc1nc(-c2ccccc2)cs1)c1cccc(C(F)(F)F)c1	i	i	i	i	i	i
O=C(Nc1nc2cc3c(cc2s1)OCCO3)c1ccc([N+](=O)[O-])o1	i	i	i	i	88	i
Cc1ccc(S(=O)(=O)N2CCCCC2C(=O)O)cc1 (centres undefined)	i	nt	i	i	i	i
Nc1ccc2nc(-c3cccs3)[nH]c2c1	i	i	i	13	i	i
CC(=O)c1cccc(NC(=O)c2ccc([N+](=O)[O-])o2)c1	i	i	i	i	91	i
CCNc1nc(NCC)nc(N(n2cnnc2)S(=O)(=O)c2ccc(C)cc2)n1	i	nt	i	nt	99	97
SMILES	Mtb hypoxia rep	BioA inh	Yp Topo-I inh	TcdB inh	Sa ugtP lethal	Sa RN4220 lethal
O=c1cc2oc3cc(O)c(O)cc3c(-c3ccccc3O)c-2cc1O	i	nt	i	nt	i	i
CC1C=C[C@](Cc2ccccc2)(C(=O)NCCc2c[nH]c3ccccc23)N1C(=O)c1ccccc1 (some centres undefined)	i	nt	nt	nt	i	i
COc1cccc(N2CC(C(=O)N3CCC4(CC3)CC(=O)c3ccccc3O4)CC2=O)c1 (centres undefined)	i	i	217.2	i	i	i
CNC(=O)C[C@@H]1CC[C@@H]2[C@H](COC[C@H](O)CN2C(=O)c2ccccn2)O1	nt	i	nt	i	nt	nt
Cc1ccc(-c2csc3ncnc(N4CCN(S(=O)(=O)c5cccs5)CC4)c23)cc1	i	i	i	nt	98	97
O=C(COc1ccc(Cl)cc1Cl)NN=Cc1ccccn1	i	nt	nt	nt	i	i
O=C(CCSc1nnc(-c2ccccc2)o1)N1CCOCC1	40	nt	i	i	i	i
